Tests used:
Experiment in all cases: log2 ratio of Biotin-Ahx-Ub-VS probe labelling (fragment/DMSO); higher = less target engagement (more negative = stronger competition), active = hit call of the paper (q ≤ 0.05, log2 ratio ≤ -1)
Details in all cases: compound concentration: 200 uM; treatment time: 3 h
[1] = molecular target: USP16 (UniProt Q9Y5T5)
Method in brief: (§1)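 Labelled DUBs from HEK293T lysate were NeutrAvidin-enriched, digested with LysC and trypsin, and run by diaPASEF LC-MS/MS. Before that, each 495 µg sample in Tris/CHAPS/IGEPAL buffer with protease inhibitors was treated in triplicate with fragment at 200 µM or vehicle for 3 h, then with Biotin-Ahx-Ub-VS at 0.5 µM final for 1 h. Values are average log2 ratios of fragment over vehicle by unpaired t-test, based on global-median-normalised Spectronaut label-free quantities from proteins with ≥2 unique peptides.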

[2] = molecular target: T1, USP19 (UniProt O94966)
T1 sequence (whole entry): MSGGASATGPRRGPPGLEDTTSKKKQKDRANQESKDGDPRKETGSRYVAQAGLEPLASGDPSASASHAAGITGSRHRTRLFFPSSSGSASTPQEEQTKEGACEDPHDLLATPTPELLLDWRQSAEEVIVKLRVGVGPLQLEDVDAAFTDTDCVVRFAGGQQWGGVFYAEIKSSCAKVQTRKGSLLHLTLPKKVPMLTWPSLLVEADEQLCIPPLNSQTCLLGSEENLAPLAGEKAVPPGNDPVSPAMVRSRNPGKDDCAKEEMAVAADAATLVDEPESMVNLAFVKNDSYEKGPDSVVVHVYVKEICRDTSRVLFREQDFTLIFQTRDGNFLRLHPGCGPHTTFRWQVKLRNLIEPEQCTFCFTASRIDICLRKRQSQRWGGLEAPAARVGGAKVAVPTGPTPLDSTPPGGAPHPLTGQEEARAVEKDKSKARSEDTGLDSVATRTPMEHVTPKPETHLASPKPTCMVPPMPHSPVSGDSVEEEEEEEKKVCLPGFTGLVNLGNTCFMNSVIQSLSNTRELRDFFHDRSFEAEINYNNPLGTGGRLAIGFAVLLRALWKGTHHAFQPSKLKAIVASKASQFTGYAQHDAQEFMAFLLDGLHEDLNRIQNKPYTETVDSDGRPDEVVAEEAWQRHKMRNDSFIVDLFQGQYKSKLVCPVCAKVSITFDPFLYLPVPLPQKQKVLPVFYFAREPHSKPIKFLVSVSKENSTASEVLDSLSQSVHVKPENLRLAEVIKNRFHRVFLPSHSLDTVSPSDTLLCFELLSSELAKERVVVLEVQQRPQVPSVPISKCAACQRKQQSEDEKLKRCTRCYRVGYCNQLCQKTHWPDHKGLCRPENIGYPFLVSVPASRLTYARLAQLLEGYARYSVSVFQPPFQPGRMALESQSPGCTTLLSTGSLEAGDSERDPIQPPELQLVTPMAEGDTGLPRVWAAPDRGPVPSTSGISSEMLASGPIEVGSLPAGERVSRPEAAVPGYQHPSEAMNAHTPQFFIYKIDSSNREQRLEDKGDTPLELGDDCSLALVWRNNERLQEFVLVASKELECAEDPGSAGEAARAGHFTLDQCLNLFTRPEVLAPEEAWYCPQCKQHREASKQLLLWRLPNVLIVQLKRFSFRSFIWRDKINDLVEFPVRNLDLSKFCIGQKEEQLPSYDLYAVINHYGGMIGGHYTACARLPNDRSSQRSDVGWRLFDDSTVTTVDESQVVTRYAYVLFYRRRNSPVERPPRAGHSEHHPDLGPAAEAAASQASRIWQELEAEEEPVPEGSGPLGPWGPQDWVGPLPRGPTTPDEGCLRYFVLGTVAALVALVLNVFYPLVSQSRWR
Method in brief: as §1

[3] = molecular target: USP24 (UniProt Q9UPU5)
Method in brief: as §1

[4] = molecular target: T2, USP25 (UniProt Q9UHP3)
T2 sequence (whole entry): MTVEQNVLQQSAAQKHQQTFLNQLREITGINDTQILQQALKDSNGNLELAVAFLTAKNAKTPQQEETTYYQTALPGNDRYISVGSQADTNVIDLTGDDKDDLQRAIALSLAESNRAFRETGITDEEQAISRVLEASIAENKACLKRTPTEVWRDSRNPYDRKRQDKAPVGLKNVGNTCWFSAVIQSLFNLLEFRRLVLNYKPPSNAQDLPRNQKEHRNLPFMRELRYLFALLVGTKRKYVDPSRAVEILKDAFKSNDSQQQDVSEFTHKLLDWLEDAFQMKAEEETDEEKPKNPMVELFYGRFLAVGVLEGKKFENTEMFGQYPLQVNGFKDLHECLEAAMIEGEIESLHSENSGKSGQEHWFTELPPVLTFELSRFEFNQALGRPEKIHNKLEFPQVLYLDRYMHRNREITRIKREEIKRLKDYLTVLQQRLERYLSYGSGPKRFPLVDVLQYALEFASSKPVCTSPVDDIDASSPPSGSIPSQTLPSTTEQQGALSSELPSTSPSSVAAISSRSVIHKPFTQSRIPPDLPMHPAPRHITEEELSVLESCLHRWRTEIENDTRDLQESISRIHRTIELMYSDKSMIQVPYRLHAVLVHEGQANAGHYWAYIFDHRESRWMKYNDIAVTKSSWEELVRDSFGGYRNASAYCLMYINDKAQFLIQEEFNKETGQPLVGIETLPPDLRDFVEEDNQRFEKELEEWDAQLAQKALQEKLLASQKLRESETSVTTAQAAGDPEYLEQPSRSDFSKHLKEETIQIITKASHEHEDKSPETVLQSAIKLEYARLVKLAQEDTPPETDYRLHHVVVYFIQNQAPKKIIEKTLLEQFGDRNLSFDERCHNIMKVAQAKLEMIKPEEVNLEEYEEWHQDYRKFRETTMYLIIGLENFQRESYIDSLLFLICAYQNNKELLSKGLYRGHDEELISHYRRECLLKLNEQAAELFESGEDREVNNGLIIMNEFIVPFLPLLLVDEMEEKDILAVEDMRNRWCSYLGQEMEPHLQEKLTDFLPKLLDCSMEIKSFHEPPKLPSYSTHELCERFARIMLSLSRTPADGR
Method in brief: as §1

[5] = molecular target: T3, USP28 (UniProt Q96RU2)
T3 sequence (whole entry): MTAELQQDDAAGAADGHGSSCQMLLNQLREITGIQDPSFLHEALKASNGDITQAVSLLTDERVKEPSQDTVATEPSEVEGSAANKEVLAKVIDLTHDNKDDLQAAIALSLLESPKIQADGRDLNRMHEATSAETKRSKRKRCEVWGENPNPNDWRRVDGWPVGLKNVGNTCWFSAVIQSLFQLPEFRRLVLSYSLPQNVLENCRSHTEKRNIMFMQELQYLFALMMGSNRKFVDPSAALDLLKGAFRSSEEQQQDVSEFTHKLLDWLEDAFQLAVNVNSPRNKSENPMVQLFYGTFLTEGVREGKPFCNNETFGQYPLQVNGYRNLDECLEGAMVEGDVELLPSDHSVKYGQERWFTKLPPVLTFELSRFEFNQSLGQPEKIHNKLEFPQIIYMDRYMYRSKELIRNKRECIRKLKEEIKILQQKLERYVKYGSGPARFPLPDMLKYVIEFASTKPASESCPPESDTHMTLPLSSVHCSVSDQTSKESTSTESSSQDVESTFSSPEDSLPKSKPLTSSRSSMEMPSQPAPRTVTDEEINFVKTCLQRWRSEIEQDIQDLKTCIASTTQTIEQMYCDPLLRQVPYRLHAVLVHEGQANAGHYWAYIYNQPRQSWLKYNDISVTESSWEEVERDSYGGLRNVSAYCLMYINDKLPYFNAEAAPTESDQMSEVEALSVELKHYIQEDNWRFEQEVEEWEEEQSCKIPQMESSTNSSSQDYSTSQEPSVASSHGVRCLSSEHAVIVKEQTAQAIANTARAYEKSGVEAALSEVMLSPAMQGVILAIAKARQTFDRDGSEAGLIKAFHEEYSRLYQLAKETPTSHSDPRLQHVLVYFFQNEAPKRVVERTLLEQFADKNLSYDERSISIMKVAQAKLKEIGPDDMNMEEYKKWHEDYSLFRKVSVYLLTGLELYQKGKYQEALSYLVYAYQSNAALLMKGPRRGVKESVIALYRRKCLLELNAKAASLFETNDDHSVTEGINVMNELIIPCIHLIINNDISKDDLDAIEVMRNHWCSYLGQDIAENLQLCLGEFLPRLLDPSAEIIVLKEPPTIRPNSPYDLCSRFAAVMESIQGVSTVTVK
Method in brief: as §1

Measured: log2 ratio of Biotin-Ahx-Ub-VS probe labelling

Chain of USP24 (Q9UPU5 whole entry): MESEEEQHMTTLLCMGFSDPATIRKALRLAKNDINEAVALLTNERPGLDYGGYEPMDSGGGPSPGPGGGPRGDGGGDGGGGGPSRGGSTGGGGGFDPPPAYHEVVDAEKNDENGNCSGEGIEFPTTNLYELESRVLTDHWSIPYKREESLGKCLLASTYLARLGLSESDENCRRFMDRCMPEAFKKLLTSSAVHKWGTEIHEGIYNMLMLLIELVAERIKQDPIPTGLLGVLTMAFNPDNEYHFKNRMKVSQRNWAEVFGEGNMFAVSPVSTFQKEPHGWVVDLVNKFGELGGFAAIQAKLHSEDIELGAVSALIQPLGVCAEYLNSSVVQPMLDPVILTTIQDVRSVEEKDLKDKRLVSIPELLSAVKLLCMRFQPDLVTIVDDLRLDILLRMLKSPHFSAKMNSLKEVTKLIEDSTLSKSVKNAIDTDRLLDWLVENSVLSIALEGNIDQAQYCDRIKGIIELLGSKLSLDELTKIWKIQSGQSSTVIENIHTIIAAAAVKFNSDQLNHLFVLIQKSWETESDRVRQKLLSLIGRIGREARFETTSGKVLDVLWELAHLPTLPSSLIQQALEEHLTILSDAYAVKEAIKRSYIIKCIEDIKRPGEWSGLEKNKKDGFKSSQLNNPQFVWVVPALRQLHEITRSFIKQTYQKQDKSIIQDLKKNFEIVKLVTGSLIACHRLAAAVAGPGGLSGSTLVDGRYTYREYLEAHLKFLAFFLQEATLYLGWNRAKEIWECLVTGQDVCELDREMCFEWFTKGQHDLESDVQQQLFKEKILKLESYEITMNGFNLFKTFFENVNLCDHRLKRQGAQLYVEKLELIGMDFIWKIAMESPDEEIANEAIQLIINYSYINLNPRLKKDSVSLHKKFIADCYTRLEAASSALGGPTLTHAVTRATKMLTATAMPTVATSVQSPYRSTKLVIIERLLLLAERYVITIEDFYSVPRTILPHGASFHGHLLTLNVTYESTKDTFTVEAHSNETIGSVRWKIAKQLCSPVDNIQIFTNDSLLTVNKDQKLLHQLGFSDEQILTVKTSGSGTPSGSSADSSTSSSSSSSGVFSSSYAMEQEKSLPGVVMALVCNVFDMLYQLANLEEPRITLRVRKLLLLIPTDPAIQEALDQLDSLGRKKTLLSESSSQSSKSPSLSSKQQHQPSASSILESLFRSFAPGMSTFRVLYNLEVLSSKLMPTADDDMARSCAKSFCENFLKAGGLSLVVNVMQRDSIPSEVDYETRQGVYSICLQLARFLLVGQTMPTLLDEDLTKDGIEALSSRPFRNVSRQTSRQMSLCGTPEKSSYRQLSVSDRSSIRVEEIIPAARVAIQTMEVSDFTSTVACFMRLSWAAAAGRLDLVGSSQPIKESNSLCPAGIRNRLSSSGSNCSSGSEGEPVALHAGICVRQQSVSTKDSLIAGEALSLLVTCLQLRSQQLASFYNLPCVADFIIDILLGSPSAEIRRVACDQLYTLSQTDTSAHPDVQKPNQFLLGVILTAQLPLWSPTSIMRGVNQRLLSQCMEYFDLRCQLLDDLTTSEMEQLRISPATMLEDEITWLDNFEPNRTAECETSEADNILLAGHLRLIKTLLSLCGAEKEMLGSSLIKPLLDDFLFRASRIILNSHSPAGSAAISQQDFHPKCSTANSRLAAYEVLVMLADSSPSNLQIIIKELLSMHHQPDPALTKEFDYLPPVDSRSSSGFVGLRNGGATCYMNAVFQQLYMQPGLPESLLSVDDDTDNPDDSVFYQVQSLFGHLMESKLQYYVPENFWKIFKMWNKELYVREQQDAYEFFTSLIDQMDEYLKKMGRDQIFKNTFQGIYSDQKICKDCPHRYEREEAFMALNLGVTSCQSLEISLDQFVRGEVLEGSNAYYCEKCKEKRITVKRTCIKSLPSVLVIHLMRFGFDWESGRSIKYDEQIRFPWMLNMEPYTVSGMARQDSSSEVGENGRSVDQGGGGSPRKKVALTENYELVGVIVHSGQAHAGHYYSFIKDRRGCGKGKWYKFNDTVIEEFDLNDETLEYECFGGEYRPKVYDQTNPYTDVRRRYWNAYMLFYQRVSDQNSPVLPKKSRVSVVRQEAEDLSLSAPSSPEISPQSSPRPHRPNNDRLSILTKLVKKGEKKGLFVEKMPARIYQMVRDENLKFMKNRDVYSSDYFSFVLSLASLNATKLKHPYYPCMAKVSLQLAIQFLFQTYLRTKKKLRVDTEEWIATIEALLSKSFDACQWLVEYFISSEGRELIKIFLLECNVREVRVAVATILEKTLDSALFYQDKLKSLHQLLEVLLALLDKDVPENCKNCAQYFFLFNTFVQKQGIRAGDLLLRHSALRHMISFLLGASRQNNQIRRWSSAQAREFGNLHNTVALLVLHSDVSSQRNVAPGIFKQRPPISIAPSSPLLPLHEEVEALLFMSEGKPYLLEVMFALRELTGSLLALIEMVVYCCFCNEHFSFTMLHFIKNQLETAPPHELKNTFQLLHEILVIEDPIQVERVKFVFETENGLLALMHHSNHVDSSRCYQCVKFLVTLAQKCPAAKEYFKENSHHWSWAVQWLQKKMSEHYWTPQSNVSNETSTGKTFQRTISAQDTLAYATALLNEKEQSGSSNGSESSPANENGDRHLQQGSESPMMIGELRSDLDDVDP
Chain of USP16 (Q9Y5T5 whole entry, looked up, the tested form may be a part): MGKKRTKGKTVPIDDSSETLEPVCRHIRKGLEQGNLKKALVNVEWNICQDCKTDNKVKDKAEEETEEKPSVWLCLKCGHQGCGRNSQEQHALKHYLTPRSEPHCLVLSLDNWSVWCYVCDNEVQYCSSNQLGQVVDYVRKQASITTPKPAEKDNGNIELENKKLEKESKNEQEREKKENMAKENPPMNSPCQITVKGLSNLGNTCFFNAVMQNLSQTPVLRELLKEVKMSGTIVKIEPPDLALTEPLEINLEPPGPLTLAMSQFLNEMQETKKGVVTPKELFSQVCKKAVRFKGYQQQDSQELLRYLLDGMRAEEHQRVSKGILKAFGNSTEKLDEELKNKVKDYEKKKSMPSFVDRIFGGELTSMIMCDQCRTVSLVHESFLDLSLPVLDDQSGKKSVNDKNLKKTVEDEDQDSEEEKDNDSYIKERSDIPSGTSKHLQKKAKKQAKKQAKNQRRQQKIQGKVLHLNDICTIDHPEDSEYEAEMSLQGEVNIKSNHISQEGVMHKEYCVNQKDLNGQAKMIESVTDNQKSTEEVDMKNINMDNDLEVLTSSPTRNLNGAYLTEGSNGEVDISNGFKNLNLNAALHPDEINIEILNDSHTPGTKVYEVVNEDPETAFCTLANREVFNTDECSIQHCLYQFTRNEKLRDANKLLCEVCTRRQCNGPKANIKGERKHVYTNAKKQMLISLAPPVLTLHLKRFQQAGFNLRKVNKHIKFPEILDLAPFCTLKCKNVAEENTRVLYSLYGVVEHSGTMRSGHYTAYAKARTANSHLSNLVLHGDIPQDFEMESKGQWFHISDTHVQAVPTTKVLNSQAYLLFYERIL

CN(C)C(=O)c1ccc(CNC(=O)CCl)cc1
inactive: [1] 0.0806 | [2] 0.123 | [3] 0.117 | [4] -0.513 | [5] -0.359
